Here are results for 40 molecules from PubChem BioAssay (Tox21).

Records with an inconclusive call do not appear. A call without a number means that no potency is given here. Calls of active or inactive are those of the source. The call rests on the fitted dose curve.
Potency means the concentration at half of the fitted maximal effect.

The nature of this experiment: Nuclear factor erythroid 2-related factor 2/antioxidant responsive element (Nrf2/ARE) small molecule agonists: luciferase reporter gene qHTS assay in human keratinocytes (AID 1919969). Further: nearly all actives have a fitted effect of over 35% in size. The conditions noted are these: KeratinoSens HaCaT ARE-luciferase, luminescence, 24 h; series mostly up to 92.4 µM. An excerpt: National Center for Advancing Translational Sciences [NCATS]
Division of Preclinical Innovation [DPI]
U.S. Environmental Protection Agency [EPA]
National Institutes of Environmental Health Sciences [NIEHS]
National Toxicology Program [NTP]
U.S. Food and Drug Administration [FDA]
Oxidative stress has been implicated in the pathogenesis of a variety of diseases ranging from cancer to neurodegeneration. The antioxidant response element (ARE) signaling pathway plays an important role in the amelioration of oxidative stress. The KeratinoSens (Givaudan, Switzerland) is an in vitro test method which quantifies luciferase induction as a measure of activation of Keap1-Nrf2-antioxidationt/electrophile response element (ARE) dependant pathway in HaCaT human keratinocytes stably transfected with a selectable plasmid. The KeratinoSens assay is a cell-based assay with a reporter cell line to detect potential skin sensitizers by their ability to induce the Nrf2/ARE-response. The activation of the report gene under culture conditions can be detected by ONE-Glo Luciferase Assay System (Promega, Madison, WI). This cell line has been used to screen the Tox21 10K compound library to identify agonists that induce oxidative stress. The cytotoxicity of the Tox21 compound library against the KS-ARE cell line was tested in parallel by measuring the cell viability using CellTiter- Fluor assay system (Promega, Madison, WI) in the same wells.
HaCaT derived cell line KeratinoSens were dispensed at 1,500 cells/5uL/well in 1536-well white wall/solid bottom plates using a Multidrop Combi (ThermoFisher Scientific, Waltham, MA) dispenser. After the assay plates were incubated at 37 C/5% CO2 for 5 h, 23 nL of compounds dissolved in DMSO, positive controls or DMSO only was transferred to the assay plate by a pintool workstation (Kalypsys, San Diego, CA). The plates were incubated at 37 C/5% CO2 for 23 h, followed by addition of 1uL/well of CellTiter-Fluor reagent into the assay plates using a Flying Reagent Dispenser (Aurora Discovery, San Diego, CA) for cell viability readout that measures cytotoxicity. After 1 h incubation at 37 C/5% CO2 the fluorescence intensity was measured using a ViewLux (PerkinElmer, Shelton, CT) plate reader. Then 4uL/well of One-Glo were added using a Flying Reagent Dispenser. After the plates were incubated at room temperature for 30 min, the luminescence intensity in the assay plates was measured using ViewLux plate reader.
(In general: Reporter assays use an easily measured gene product as a stand-in for the process of interest.)
Consider `CCN(CC)c1ccc2c(c1)Oc1cc(N(CC)CC)ccc1C21OC(=O)c2ccccc21`, for which the Potency entry is “inactive”.

As to `O=[N+]([O-])c1ccc(Cl)cc1Cl`, the Potency entry is “inactive”.

As to `CCCCCCC(C)Nc1ccc(Nc2ccccc2)cc1` (stereo not given), the Potency entry was “inactive”.

In the case of `CC(C)c1ccc2c(c1)CC[C@H]1[C@](C)(CN)CCC[C@]21C`, the Potency entry was “inactive”.

On to `CC(C)CO`, for which the Potency entry is “inactive”.

Regarding `Cc1ccc(Nc2c(F)cccc2Cl)c(CC(=O)O)c1`, the Potency result is “inactive”.

For `CN1CCC(Nc2ncc3ncnc(Nc4ccc(F)c(Cl)c4)c3n2)CC1`, the Potency entry is “inactive”.

In the case of `COc1ccc(-c2nc3ccc(C4=NNC(=O)CC4C)cc3[nH]2)cc1` (stereo not given), the Potency entry is “inactive”.

`COC(=O)CC(=O)C(C)(C)C`: the Potency result is “inactive”.

`Cc1ccc(N/N=c2\c(=O)cc/c(=N\Nc3ccc(S(=O)(=O)O)cc3)c2=O)c(C)c1`: the Potency entry was “inactive”.

For `O=C1CCCCCO1`, the Potency result is “inactive”.

With `CCc1nn(CCCN2CCN(c3cccc(Cl)c3)CC2)c(=O)n1CCOc1ccccc1`, the Potency entry is “inactive”.

Regarding `CCCCCCCCCCC[C@@H](C[C@@H]1OC(=O)[C@H]1CCCCCC)OC(=O)[C@H](CC(C)C)NC=O`, the Potency result is “inactive”.

In the case of `COC(C)(C)OC`, the Potency entry is “inactive”.

For the molecule `Nc1ccc(O)c([N+](=O)[O-])c1`, the Potency is 19.3 µM (active).

On to `Cc1ccc(C(C)OC(=O)C2(C)CCC(C(=O)O)C2(C)C)cc1` (stereo not given), for which the Potency result is “inactive”.

For `CCN(CC)CCCN(c1ccccc1)C1Cc2ccccc2C1`, the Potency result is “inactive”.

With `O=[N+]([O-])c1ccc(O)cc1`, the Potency result is “inactive”.

As to `COC(Cc1ccccc1)OC`, the Potency entry is “inactive”.

`CO[Si](C)(OC)OC`: the Potency result is “inactive”.

As for `CCCCCOC(=O)Nc1nc(=O)n([C@@H]2O[C@H](C)[C@@H](O)[C@H]2O)cc1F`, the Potency entry was “inactive”.

As to `Cc1c(-c2cccnc2)c2ccccc2n1CCCCC(=O)O`, the Potency entry was “inactive”.

In the case of `OCCCCCO`, the Potency entry is “inactive”.

As to `CCC(C)n1ncn(-c2ccc(N3CCN(c4ccc(OC[C@H]5CO[C@](Cn6cncn6)(c6ccc(Cl)cc6Cl)O5)cc4)CC3)cc2)c1=O` (stereo not given in full), the Potency result is “inactive”.

With `Nc1cccc2c(N)cccc12`, the Potency was 13.7 µM (active).

With `CC1(O)CSC(C)(O)CS1` (stereo not given), the Potency was 30.6 µM (active).

For the molecule `Cc1ccc(NC(=O)c2ccc(CN3CCN(C)CC3)cc2)cc1Nc1nccc(-c2cccnc2)n1`, the Potency result is “inactive”.

As to `CN(C)C(=O)Nc1ccccc1`, the Potency entry was “inactive”.

As to `CCC1OCC(COc2ccc(Oc3ccccc3)cc2)O1` (stereo not given), the Potency is 68.6 µM (active).

As for `NC(=O)C1(N2CCCCC2)CCN(CCCN2c3ccccc3CCc3ccc(Cl)cc32)CC1`, the Potency entry is “inactive”.

For `O=C=NC1CCC(CC2CCC(N=C=O)CC2)CC1` (stereo not given), the Potency entry was “inactive”.

Regarding `CCC(=O)OCCC(C)CCC=C(C)C` (stereo not given), the Potency result is “inactive”.

For `NS(=O)(=O)c1ccc(C(=O)O)cc1`, the Potency entry was “inactive”.

Consider `CCC(C)c1cc(C(C)(C)C)c(O)c(C(C)(C)C)c1` (stereo not given), for which the Potency is 16.9 µM (active).

As to `CC1(C)[C@@H](OC(=O)CCC(=O)O)CC[C@]2(C)[C@H]3C(=O)C=C4[C@@H]5C[C@@](C)(C(=O)O)CC[C@]5(C)CC[C@@]4(C)[C@]3(C)CC[C@@H]12`, the Potency result was “inactive”.

Regarding `CCCCCCCC/C=C\CCCCCCCC(=O)N(C)CC(=O)O`, the Potency is 54.5 µM (active).

Take `CC(C)NC[C@@H](O)COc1ccc(CC(N)=O)cc1`: the Potency entry was “inactive”.

In the case of `CCCC1CCOC(C)S1` (stereo not given), the Potency result was “inactive”.

Consider `CCOc1ccc2nc(N)sc2c1`, for which the Potency result is “inactive”.

For the molecule `CSc1ccc(Oc2ccc(S(N)(=O)=O)cc2CN(C)C)cc1C`, the Potency result was “inactive”.
